According to PubChem BioAssay (EPA / NIEHS):
Results filed as inconclusive are left out. Calls of active or inactive are those of the source. How the source made its calls: active means hit-call score of the fitted dose curve at least 0.9, where 1 is the maximum; inconclusive means response in the unintended direction; inactive means score below 0.9.

How the values were obtained:
[1] = biological target: human Matrix Metalloproteinase-3 (MMP3), MMP3 (gene 4314) (UniProt P08254); experiment: NVS_ENZ_hMMP3: NovaScreen (NVS) Enzymatic Assay for human Matrix Metalloproteinase-3 (MMP3) (AID 2283185)
Summary of the method: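 Cell-free recombinant human MMP3 activity, fluorescence intensity read 1 h after dosing. Primary screen duplicate at 25 uM, actives retested in concentration series; loss of signal vs DMSO baseline.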

[2] = biological target: human Matrix Metalloproteinase-9 (MMP9), MMP9 (gene 4318) (UniProt P14780); experiment: NVS_ENZ_hMMP9: NovaScreen (NVS) Enzymatic Assay for human Matrix Metalloproteinase-9 (MMP9) (AID 2283190);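 further: cell-free recombinant MMP9 protease activity read by fluorescent substrate signal; active means inhibition seen as loss of fluorescence signal versus DMSO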
Summary of the method: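 Inhibition was scored as loss of fluorescence signal against DMSO controls. The recombinant protease was exposed to chemicals for 1 hour before reading; initial testing used 25 uM in duplicate.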

[3] = biological target: human Protein Tyrosine Phosphatase Non-receptor Type 9 (PTPN9), PTPN9 (gene 5780) (UniProt P43378); experiment: NVS_ENZ_hPTPN9: NovaScreen (NVS) Enzymatic Assay for human Protein Tyrosine Phosphatase Non-receptor Type 9 (PTPN9) (AID 2283209)
Chain of human Protein Tyrosine Phosphatase Non-receptor Type 9 (PTPN9), PTPN9 (gene 5780) (P43378 whole entry, looked up): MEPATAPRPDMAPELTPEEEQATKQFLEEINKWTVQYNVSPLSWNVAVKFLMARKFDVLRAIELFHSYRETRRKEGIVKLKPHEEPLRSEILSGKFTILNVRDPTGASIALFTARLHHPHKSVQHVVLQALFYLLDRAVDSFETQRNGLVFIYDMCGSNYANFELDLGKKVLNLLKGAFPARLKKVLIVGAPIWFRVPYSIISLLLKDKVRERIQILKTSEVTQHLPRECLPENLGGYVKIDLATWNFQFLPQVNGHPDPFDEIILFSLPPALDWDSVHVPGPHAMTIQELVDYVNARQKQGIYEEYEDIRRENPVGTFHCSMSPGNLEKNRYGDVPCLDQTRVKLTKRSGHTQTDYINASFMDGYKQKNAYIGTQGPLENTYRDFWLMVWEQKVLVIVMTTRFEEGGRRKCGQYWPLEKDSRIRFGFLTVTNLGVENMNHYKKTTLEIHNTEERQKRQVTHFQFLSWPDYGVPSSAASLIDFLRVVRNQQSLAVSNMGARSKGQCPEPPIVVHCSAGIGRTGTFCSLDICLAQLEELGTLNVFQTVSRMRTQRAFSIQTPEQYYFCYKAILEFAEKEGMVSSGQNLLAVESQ
Summary of the method: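 Sf9-expressed enzyme in a cell-free assay, fluorescence read 1.33 h after dosing with mobility-shift separation of substrate and product. Tested at 25 uM in duplicate, then up to 50 uM; signal loss versus DMSO.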

[4] = biological target: human Mitogen- and Stress-activated Protein Kinase-1 (Msk1), RPS6KA5 (gene 9252) (UniProt O75582); experiment: NVS_ENZ_hMsk1: NovaScreen (NVS) Enzymatic Assay for human Mitogen- and Stress-activated Protein Kinase-1 (Msk1) (AID 2283187)
Summary of the method: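 Recombinant kinase with fluorescent substrate; product separated by electrophoretic mobility shift, read 1 h after dosing. Screened in duplicate at 25 uM; hits (e.g. ≥30% inhibition) tested in concentration–response up to 50 uM. DMSO baseline.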

[5] = biological target: cAMP-dependent protein kinase catalytic subunit alpha (Homo sapiens) (UniProt P17612); experiment: NVS_ENZ_hPKA: NovaScreen (NVS) Enzymatic Assay for human Protein Kinase A (PKA) (AID 2283192)
Summary of the method: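 Recombinant human PKA with specific fluorescent substrate, product separated by electrophoretic mobility shift, read 1 h after dosing. Primary screen at 25 uM in duplicate; actives then run in concentration-response up to 50 uM, activity relative to DMSO.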

[6] = biological target: human Phosphodiesterase 5 (PDE5), PDE5A (gene 8654) (UniProt O76074); experiment: NVS_ENZ_hPDE5: NovaScreen (NVS) Enzymatic Assay for human Phosphodiesterase 5 (PDE5) (AID 2283194)
Summary of the method: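 Recombinant human PDE5 with specific substrate, read 1 h after dosing by fluorescence with electrophoretic mobility-shift separation of substrate and product. Initial single-concentration duplicate screen at 25 uM, actives followed in concentration series; loss of activity versus DMSO.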

[7] = biological target: Serine/threonine-protein phosphatase PP1-alpha catalytic subunit (Homo sapiens) (UniProt P62136); experiment: NVS_ENZ_hPPP1CA: NovaScreen (NVS) Enzymatic Assay for human Protein Phosphatase 1 Aatalytic subunit Alpha (PPP1CA) (AID 2283200)
Chain of Serine/threonine-protein phosphatase PP1-alpha catalytic subunit (Homo sapiens) (P62136 whole entry, looked up): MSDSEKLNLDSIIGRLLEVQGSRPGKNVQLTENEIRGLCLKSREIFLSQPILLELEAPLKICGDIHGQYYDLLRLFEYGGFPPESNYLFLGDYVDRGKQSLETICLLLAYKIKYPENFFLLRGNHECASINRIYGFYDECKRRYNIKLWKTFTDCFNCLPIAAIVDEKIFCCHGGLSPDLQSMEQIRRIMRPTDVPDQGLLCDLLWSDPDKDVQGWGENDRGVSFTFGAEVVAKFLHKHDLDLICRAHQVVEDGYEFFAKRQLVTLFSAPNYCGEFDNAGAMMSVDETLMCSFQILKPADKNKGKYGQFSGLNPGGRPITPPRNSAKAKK
Summary of the method: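 Recombinant enzyme activity read by fluorescence with electrophoretic mobility shift separating substrate from product, 1.33 h after dosing; loss of signal vs DMSO baseline. Primary screen in duplicate at 25 uM; actives retested in concentration-response up to 50 uM.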

[8] = biological target: human Protein Tyrosine Phosphatase Non-receptor Type 1 (PTPN1), PTPN1 (gene 5770) (UniProt P18031); experiment: NVS_ENZ_hPTPN1: NovaScreen (NVS) Enzymatic Assay for human Protein Tyrosine Phosphatase Non-receptor Type 1 (PTPN1) (AID 2283201)
Chain of human Protein Tyrosine Phosphatase Non-receptor Type 1 (PTPN1), PTPN1 (gene 5770) (P18031 whole entry, looked up): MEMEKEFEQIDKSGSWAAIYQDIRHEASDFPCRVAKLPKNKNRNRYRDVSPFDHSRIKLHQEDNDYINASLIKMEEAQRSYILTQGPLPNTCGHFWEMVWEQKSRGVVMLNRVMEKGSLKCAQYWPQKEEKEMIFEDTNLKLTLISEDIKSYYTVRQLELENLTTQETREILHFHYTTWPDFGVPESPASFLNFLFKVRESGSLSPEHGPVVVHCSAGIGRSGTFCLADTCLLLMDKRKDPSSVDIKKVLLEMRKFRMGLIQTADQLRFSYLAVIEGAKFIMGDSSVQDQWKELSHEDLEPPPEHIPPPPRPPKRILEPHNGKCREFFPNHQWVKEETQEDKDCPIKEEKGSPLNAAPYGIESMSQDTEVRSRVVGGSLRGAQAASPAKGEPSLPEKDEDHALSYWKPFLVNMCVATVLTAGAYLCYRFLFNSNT
Summary of the method: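 Cell-free fluorogenic-substrate activity assay on recombinant enzyme, read 1.33 h after dosing by fluorescence and electrophoretic mobility shift; loss of signal vs DMSO baseline. Primary screen in duplicate at 25 uM, hits then run in concentration-response up to 50 uM.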

[9] = biological target: Tyrosine-protein phosphatase non-receptor type 12 (Homo sapiens) (UniProt Q05209); experiment: NVS_ENZ_hPTPN12: NovaScreen (NVS) Enzymatic Assay for human Protein Tyrosine Phosphatase Non-receptor Type 12 (PTPN12) (AID 2283204)
Summary of the method: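 Single-concentration duplicates (25 uM) preceded singleton concentration-response up to 50 uM for chemicals passing threshold. Cell-free recombinant PTPN12 activity was read 1.33 h after dosing via fluorescence after mobility-shift separation; loss of signal versus DMSO.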

[10] = biological target: human Protein Tyrosine Phosphatase Non-receptor Type 4 (PTPN4), PTPN4 (gene 5775) (UniProt P29074); experiment: NVS_ENZ_hPTPN4: NovaScreen (NVS) Enzymatic Assay for human Protein Tyrosine Phosphatase Non-receptor Type 4 (PTPN4) (AID 2283208)
Summary of the method: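 Cell-free assay of PTPN4 expressed in Sf9 cells, using a fluorescent substrate with product separated by mobility shift; read 1.33 h after dosing. Single-point screen at 25 uM, then concentration-response up to 50 uM. Loss of signal relative to DMSO.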

[11] = biological target: human Protein Tyrosine Phosphatase Receptor Type B (PTPRB), PTPRB (gene 5787) (UniProt P23467); experiment: NVS_ENZ_hPTPRB: NovaScreen (NVS) Enzymatic Assay for human Protein Tyrosine Phosphatase Receptor Type B (PTPRB) (AID 2283211)
Summary of the method: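 Recombinant human PTPRB with a fluorescent substrate, product separated by electrophoretic mobility shift; read 1 h after dosing. Primary screen in duplicate at 25 uM; actives then retested in concentration series; loss of signal versus DMSO.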

[12] = biological target: human Phosphodiesterase 10 (PDE10), PDE10A (gene 10846) (UniProt Q9Y233); experiment: NVS_ENZ_hPDE10: NovaScreen (NVS) Enzymatic Assay for human Phosphodiesterase 10 (PDE10) (AID 2283195)
Summary of the method: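 PDE10A, cell-free; 1 h incubation; fluorescence intensity + electrophoretic mobility shift separating substrate/product; DMSO = baseline; 25 uM duplicate primary, CRC up to 50 uM.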

[13] = biological target: human Phosphoinositide 3-kinase alpha (PI3Ka), PIK3CA (gene 5290) (UniProt P42336); experiment: NVS_ENZ_hPI3Ka: NovaScreen (NVS) Enzymatic Assay for human Phosphoinositide 3-kinase alpha (PI3Ka) (AID 2283196)
Chain of human Phosphoinositide 3-kinase alpha (PI3Ka), PIK3CA (gene 5290) (P42336 whole entry, looked up): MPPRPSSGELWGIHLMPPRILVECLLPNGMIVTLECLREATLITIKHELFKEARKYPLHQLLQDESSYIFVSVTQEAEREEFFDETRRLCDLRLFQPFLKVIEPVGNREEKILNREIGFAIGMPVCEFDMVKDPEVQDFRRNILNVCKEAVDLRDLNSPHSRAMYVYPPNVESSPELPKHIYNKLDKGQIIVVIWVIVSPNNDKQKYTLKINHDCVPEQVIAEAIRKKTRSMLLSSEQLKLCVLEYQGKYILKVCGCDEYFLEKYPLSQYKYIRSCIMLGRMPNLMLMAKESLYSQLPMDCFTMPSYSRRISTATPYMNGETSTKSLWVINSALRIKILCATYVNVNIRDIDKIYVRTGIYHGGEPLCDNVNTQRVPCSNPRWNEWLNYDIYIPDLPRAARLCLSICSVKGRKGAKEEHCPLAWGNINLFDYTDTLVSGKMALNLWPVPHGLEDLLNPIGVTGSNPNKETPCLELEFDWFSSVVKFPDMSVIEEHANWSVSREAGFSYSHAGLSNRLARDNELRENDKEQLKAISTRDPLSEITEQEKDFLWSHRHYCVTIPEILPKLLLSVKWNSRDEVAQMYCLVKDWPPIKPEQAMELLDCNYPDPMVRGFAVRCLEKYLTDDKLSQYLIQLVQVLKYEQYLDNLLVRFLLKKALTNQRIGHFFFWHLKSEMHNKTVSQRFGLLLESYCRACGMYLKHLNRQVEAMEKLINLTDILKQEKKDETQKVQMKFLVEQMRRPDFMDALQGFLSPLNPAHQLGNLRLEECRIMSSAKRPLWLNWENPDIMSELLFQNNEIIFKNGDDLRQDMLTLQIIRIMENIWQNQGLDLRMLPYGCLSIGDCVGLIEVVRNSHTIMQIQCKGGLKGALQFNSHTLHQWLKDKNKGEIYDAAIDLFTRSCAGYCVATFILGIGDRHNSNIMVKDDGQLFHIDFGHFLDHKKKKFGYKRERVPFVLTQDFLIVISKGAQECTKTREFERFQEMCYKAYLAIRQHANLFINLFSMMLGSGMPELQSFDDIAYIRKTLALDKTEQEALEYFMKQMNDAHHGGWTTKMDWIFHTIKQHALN
Summary of the method: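 Chemicals were first screened at 25 uM in duplicate, then hits were run as concentration series up to 50 uM. Enzyme activity was measured by fluorescence after mobility-shift separation, with loss of signal relative to DMSO taken as activity.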

[14] = biological target: human Protein Tyrosine Phosphatase Non-receptor Type 6 (PTPN6), PTPN6 (gene 5777) (UniProt P29350); experiment: NVS_ENZ_hPTPN6: NovaScreen (NVS) Enzymatic Assay for human Protein Tyrosine Phosphatase Non-receptor Type 6 (PTPN6) (AID 2283210)
Summary of the method: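 Cell-free assay with recombinant PTPN6 expressed in SF9 cells, fluorescent substrate, product separated from substrate by electrophoretic mobility shift; read 1.33 hours after dosing. Primary screen in duplicate at 25 uM, actives retested in concentration series; DMSO baseline.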

[15] = biological target: human Protein Phosphatase, Mg2+/Mn2+ Dependent 1A (PPM1A), PPM1A (gene 5494) (UniProt P35813); experiment: NVS_ENZ_hPPM1A: NovaScreen (NVS) Enzymatic Assay for human Protein Phosphatase, Mg2+/Mn2+ Dependent 1A (PPM1A) (AID 2283198)
Summary of the method: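 Cell-free recombinant PPM1A phosphatase assay with fluorescent substrate, read 1 h after dosing by electrophoretic mobility shift. Chemicals screened in duplicate at 25 uM, then in concentration-response up to 50 uM; loss of activity versus DMSO.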

[16] = biological target: Tyrosine-protein phosphatase non-receptor type 14 (Homo sapiens) (UniProt Q15678); experiment: NVS_ENZ_hPTPN14: NovaScreen (NVS) Enzymatic Assay for human Protein Tyrosine Phosphatase Non-receptor Type 14 (PTPN14) (AID 2283206)
Summary of the method: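 Cell-free recombinant human PTPN14 with fluorescent substrate, read 0.5 h after dosing by fluorescence and electrophoretic mobility shift separating substrate from product. Primary screen at 25 uM in duplicate; hits run to 50 uM maximum; loss of signal versus DMSO.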

[17] = biological target: Tyrosine-protein phosphatase non-receptor type 13 (Homo sapiens) (UniProt Q12923); experiment: NVS_ENZ_hPTPN13: NovaScreen (NVS) Enzymatic Assay for human Protein Tyrosine Phosphatase Non-receptor Type 13 (PTPN13) (AID 2283205)
Chain of Tyrosine-protein phosphatase non-receptor type 13 (Homo sapiens) (Q12923 whole entry, looked up): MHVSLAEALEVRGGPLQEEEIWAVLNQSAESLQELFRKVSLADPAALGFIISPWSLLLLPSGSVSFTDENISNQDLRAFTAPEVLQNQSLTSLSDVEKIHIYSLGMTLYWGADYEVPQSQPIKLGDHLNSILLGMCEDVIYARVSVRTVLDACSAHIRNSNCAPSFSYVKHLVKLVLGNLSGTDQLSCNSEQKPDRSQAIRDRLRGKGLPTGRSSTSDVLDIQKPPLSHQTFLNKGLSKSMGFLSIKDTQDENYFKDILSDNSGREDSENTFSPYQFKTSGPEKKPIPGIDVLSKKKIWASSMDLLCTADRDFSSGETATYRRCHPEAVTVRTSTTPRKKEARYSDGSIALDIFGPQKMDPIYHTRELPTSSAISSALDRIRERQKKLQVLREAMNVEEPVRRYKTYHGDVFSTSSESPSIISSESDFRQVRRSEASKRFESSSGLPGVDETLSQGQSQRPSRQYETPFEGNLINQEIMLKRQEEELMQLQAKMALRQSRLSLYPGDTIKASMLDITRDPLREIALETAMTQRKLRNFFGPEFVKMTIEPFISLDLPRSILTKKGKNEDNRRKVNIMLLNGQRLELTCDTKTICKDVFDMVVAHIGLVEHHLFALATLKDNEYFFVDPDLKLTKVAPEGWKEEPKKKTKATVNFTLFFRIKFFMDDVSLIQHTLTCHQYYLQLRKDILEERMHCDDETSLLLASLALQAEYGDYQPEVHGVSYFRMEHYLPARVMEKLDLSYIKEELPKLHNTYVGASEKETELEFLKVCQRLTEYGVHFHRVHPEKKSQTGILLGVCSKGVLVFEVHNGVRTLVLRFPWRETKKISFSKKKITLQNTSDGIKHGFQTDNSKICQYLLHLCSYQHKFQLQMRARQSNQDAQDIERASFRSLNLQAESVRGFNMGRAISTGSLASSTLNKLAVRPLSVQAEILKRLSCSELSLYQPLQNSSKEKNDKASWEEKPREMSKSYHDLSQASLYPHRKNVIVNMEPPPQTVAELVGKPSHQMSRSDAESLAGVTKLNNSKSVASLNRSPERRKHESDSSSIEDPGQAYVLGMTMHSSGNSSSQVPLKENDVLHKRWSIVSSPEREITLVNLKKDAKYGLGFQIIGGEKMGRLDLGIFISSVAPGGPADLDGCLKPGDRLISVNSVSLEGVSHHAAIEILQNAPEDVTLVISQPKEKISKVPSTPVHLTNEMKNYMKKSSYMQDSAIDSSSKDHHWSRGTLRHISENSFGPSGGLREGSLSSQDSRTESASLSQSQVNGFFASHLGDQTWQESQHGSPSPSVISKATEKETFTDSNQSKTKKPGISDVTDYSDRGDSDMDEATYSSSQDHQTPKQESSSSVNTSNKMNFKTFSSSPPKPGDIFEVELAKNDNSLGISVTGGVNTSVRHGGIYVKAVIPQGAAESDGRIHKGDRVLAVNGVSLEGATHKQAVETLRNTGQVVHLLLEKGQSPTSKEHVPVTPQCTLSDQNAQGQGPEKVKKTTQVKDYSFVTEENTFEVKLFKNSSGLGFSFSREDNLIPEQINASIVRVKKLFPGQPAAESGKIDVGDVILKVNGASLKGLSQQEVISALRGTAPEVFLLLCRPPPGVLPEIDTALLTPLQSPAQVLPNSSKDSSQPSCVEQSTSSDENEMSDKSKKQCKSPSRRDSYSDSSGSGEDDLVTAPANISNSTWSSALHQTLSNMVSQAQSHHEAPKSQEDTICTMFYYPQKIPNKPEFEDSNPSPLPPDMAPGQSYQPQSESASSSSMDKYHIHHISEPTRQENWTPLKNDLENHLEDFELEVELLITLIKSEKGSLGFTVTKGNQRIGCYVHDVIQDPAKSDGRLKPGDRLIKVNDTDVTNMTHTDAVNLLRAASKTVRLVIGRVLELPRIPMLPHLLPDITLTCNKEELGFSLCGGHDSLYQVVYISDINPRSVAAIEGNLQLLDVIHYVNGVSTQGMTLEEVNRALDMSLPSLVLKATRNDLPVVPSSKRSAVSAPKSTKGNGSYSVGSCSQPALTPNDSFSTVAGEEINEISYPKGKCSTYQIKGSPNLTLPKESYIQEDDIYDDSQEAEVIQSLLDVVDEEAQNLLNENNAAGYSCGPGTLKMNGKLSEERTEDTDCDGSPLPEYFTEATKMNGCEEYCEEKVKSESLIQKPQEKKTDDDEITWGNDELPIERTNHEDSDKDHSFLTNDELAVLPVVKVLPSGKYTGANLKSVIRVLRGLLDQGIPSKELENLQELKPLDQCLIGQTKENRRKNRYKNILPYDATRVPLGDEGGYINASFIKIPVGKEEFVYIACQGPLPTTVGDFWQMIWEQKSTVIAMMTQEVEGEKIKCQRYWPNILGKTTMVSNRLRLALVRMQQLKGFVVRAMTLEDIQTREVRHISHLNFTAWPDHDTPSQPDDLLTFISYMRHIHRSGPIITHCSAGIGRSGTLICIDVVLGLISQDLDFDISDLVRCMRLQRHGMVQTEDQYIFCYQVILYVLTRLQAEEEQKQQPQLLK
Summary of the method: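 Cell-free assay of recombinant human PTPN13 with a fluorescent substrate, product separated by electrophoretic mobility shift and read 0.5 h after dosing. Primary screen at 25 uM in duplicate, then concentration-response up to 50 uM. Loss of signal fitted against DMSO.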

[18] = biological target: Tyrosine-protein phosphatase non-receptor type 11 (Homo sapiens) (UniProt Q06124); experiment: NVS_ENZ_hPTPN11: NovaScreen (NVS) Enzymatic Assay for human Protein Tyrosine Phosphatase Non-receptor Type 11 (PTPN11) (AID 2283202)
Summary of the method: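 Recombinant human PTPN11 activity on a fluorescent substrate, with substrate/product separated by electrophoretic mobility shift; read 0.5 h after dosing, loss of signal vs DMSO. Duplicate 25 uM screen, then concentration-response up to 50 uM.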

[19] = biological target: human Protein Tyrosine Phosphatase Receptor Type F (PTPRF), PTPRF (gene 5792) (UniProt P10586); experiment: NVS_ENZ_hPTPRF: NovaScreen (NVS) Enzymatic Assay for human Protein Tyrosine Phosphatase Receptor Type F (PTPRF) (AID 2283213)
Summary of the method: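 Cell-free fluorescence enzyme assay with recombinant protein and substrate; product separated by electrophoretic mobility shift. Read 1 h after dosing, single 25 uM duplicate screen, then concentration-response up to 50 uM; loss of signal vs DMSO.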

For `C[Si]1(C)O[Si](C)(C)O[Si](C)(C)O[Si](C)(C)O1`, the outcome [1] was “inactive”.
For `NS(=O)(=O)c1cc2c(cc1Cl)NCNS2(=O)=O`, the outcome [2] was “inactive” and the outcome [3] was “inactive”.
With `FC(F)(F)C(F)(F)C(F)(F)C(F)(F)C(F)(F)C(F)(F)CCI` the outcome [4] was “inactive”, the outcome [5] was “inactive” and the AC50 [6] was 19.7 µM (active). The outcome [7] was “inactive”, the outcome [8] was “inactive” and the outcome [9] was “inactive”. The outcome [10] was “inactive” and the outcome [11] was “inactive”.
With `Cc1nc(-c2ccc3c(c2)CCN(CCC2CCC(NC(=O)/C=C/c4ccc(F)cc4)CC2)CC3)no1` (configuration not stated) the AC50 [1] was 16.6 µM (active), the outcome [6] was “inactive” and the AC50 [12] was 3.71 µM (active). The outcome [13] was “inactive” and the outcome [9] was “inactive”.
With `CC=Cc1ccc(O)c(OC)c1` the outcome [6] was “inactive”.
For `COc1ccc(C)cc1N`, the outcome [14] was “inactive”.
With `O=c1[nH]cc(F)c(=O)[nH]1` the outcome [6] was “inactive” and the outcome [15] was “inactive”.
With `CC1(C)NC(=O)NC1=O` the outcome [7] was “inactive”.
For `Cc1cc(NC(=O)C(=O)O)cc(C)c1Oc1ccc(O)c2c1CCC2`, the AC50 [6] was 8.94 µM (active) and the outcome [15] was “inactive”.
`C1CCC(SSC2CCCCC2)CC1` was tested, and the outcome [8] was “inactive” and the outcome [16] was “inactive”.
In the case of `Oc1ccc2ccccc2c1N=Nc1ccccc1`, the AC50 [3] is reported as 25 µM (active) and the outcome [14] is reported as “inactive”.
In the case of `CC(C)(C)c1cc(O)c(C(C)(C)C)cc1O`, the outcome [15] is reported as “inactive”.
With `CC1(C)CC(N=C=O)CC(C)(CN=C=O)C1` (configuration not stated) the AC50 [17] was 6.77 µM (active).
For `Cc1cc(=O)[nH]c(=S)[nH]1`, the outcome [15] was “inactive”.
For `CCCCCCCCCCC`, the outcome [3] was “inactive”.
In the case of `Cc1ccc2ncccc2c1`, the outcome [18] is reported as “inactive”, the outcome [10] is reported as “inactive” and the outcome [3] is reported as “inactive”. For the same molecule, the outcome [14] was “inactive”.
`CC(=O)OC/C=C(\C)CCC=C(C)C` was tested, and the outcome [16] was “inactive”.
With `CC(C)c1ccc(C(=O)N=C(N)N)cc1S(C)(=O)=O` the outcome [13] was “inactive” and the outcome [19] was “inactive”.
For `COc1cc(-c2nc(NC(=O)c3cc4cc(C)cc(C)c4n3CC(=O)O)sc2CCC2CCCCC2)c(OC)cc1Cl`, the AC50 [7] was 1.42 µM (active) and the AC50 [17] was 6.01 µM (active).
For `O=[N+]([O-])C(CO)(CO)CO`, the AC50 [3] was 38.4 µM (active) and the outcome [14] was “inactive”.
`CCCCN(CCCC)CCCC` was tested, and the outcome [7] was “inactive”.
With `C[C@]12C=CC(=O)C=C1CC[C@@H]1[C@@H]2C(=O)C[C@@]2(C)[C@H]1CC[C@]2(O)C(=O)CO` the outcome [14] was “inactive”.
With `Cc1ccc(C)c(C)c1` the outcome [6] was “inactive” and the outcome [14] was “inactive”.
In the case of `O=C(O)CCCCC(=O)O`, the outcome [3] is reported as “inactive”.
For `Cc1cccc(C)c1O`, the outcome [6] was “inactive”.
For `CCCCCCC(=O)OCC`, the outcome [15] was “inactive”.
`Oc1ccc2c(c1)OC[C@@H](N1CCC(O)(c3ccc(F)cc3)CC1)[C@H]2O` was tested, and the outcome [15] was “inactive”.
With `CCOC(=O)C(C)(C)Oc1ccc(Cl)cc1` the outcome [12] was “inactive”, the outcome [13] was “inactive” and the outcome [8] was “inactive”. For the same molecule, the outcome [18] was “inactive”, the outcome [9] was “inactive” and the outcome [17] was “inactive”. The outcome [3] was “inactive”.
